Measurements taken from PubChem BioAssay (NCATS).
Inconclusive results are not listed. Calls of active or inactive are those of the source. Calls follow the shape of the dose curve; as a rule, active = well fitted inhibition curve with a large enough effect; inconclusive = small, poorly fitted or top-dose-only effect; inactive = flat fitted curve, though single readings scatter.

These compounds were tested on CRL-7250 (assay: qHTS assay to identify novel small-molecules to repurpose for Merkel cell carcinoma treatment (AID 1296009; also: nearly all actives have a fitted effect of over 60% in size)). Conditions: MCC and control cell lines, CellTiter-Glo viability, 72 h; at 44.8 µM (top of the series) unless noted.
In short: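 Cell viability measured by CellTiter-Glo following 72 hr compound treatment at 37 degree celsius, with NPC and MIPE libraries tested in 8- and 11-point concentration series.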

| SMILES | outcome |
| --- | --- |
| OC(CCN1CCCCC1)(c1ccccc1)C1CC2C=CC1C2 (configuration not stated) | inactive |
| CCOc1cc(N)c(Cl)cc1C(=O)NCC1CN(Cc2ccc(F)cc2)CCO1 (configuration not stated) | inactive |
| O=C(CCCN1CCN(c2ccccn2)CC1)c1ccc(F)cc1 | inactive |
| CO[C@@H]1[C@@H](O[C@@H]2O[C@H](C)[C@@H](O[C@H]3C[C@@](C)(O)[C@@H](O)[C@H](C)O3)[C@H](N(C)C)[C@H]2O)[C@@H](CC=O)C[C@@H](C)[C@@H](O[C@@H]2CC[C@H](N(C)C)[C@@H](C)O2)/C=C/C=C/C[C@@H](C)OC(=O)C[C@H]1OC(C)=O | inactive |
| CN(C)C(=O)Oc1cccc([N+](C)(C)C)c1 | inactive |
| CC1(C)[C@@H]2CC[C@@]1(C)C(=O)C2 | inactive |
| Cc1c(N)cccc1C(F)(F)F | inactive |
| CC(C(O)c1ccc(O)cc1)N1CCC(Cc2ccccc2)CC1 (configuration not stated) | inactive [at 17.4 µM] |
| CCn1cc(C(=O)O)c(=O)c2cc(F)c(N3CCN(C)CC3)cc21 | inactive [at 17.4 µM] |
| CC(=O)[C@@]1(O)CC[C@H]2[C@@H]3CCC4=CC(=O)CC[C@]4(C)[C@H]3CC[C@@]21C | inactive |
| CO/N=C(\C(=O)O)c1csc(NC(=O)CCl)n1 | inactive |
| N[C@H](C(=O)O)[C@@H](O)c1ccc(O)c(O)c1 | inactive |
| CN(C)CCN(Cc1ccccc1)c1ccccn1 | inactive |
| Cc1cccc(N(C)C(=S)Oc2ccc3ccccc3c2)c1 | inactive |
| Cn1cnc2c1c(=O)[nH]c(=O)n2C | inactive |
| CCOC(=O)[C@H](CCc1ccccc1)N[C@@H](C)C(=O)N1C(=O)N(C)C[C@H]1C(=O)O | inactive |
| O=C(c1ccc(F)cc1)C1CCN(CCn2c(=O)[nH]c3ccccc3c2=O)CC1 | inactive |
| O=C(O)C1CCC1 | inactive |
| CC(C)(C)c1ccc(C(O)CCCN2CCC(C(O)(c3ccccc3)c3ccccc3)CC2)cc1 (configuration not stated) | inactive |

| SMILES | outcome |
| --- | --- |
| C1CCN2C[C@@H]3C[C@@H](CN4CCCC[C@@H]34)[C@H]2C1 | inactive |
| COc1ccc2[nH]c(S(=O)Cc3ncc(C)c(OC)c3C)nc2n1 (configuration not stated) | inactive |
| COc1cc(N)c(Cl)cc1C(=O)NC1CCN(Cc2ccccc2)CC1 | inactive |
| Clc1ccc(C(Cn2ccnc2)OCc2c(Cl)cccc2Cl)c(Cl)c1 (configuration not stated) | inactive |
| CC(=O)OCC(=O)Nc1cc(C#N)cc(NC(=O)COC(C)=O)c1Cl | inactive |
| Clc1ccc(C(Cn2ccnc2)OCc2ccsc2Cl)c(Cl)c1 (configuration not stated) | inactive |
| OC(CCN1CCCCC1)(c1ccccc1)c1ccccc1 | inactive |
| NC(N)=NC(=O)c1nc(Cl)c(N)nc1N | inactive |
| Cc1cc(O)c(C)c(C)c1O | inactive |
| c1ccc2c(c1)CCc1ccccc1N2 | inactive |
| Cc1cccc(CN2CCN(C(c3ccccc3)c3ccc(Cl)cc3)CC2)c1 (configuration not stated) | inactive |
| O=C(O)Cn1c(C(=O)Nc2nc(-c3ccccc3Cl)cs2)cc2ccccc21 | inactive |
| CC1CCc2cc(F)cc3c(=O)c(C(=O)O)cn1c23 (configuration not stated) | inactive |
| O=C(Nc1ccc(C(=O)O)c(O)c1)c1ccccc1 | inactive |
| Cc1nc2sccn2c(=O)c1CCN1CCC(=C(c2ccc(F)cc2)c2ccc(F)cc2)CC1 | inactive |
| Cc1nnc(C(=O)NC(C)(C)c2nc(C(=O)NCc3ccc(F)cc3)c(O)c(=O)n2C)o1 | inactive |
| O=S1(=O)OC(c2ccc(O)cc2)(c2ccc(O)cc2)c2ccccc21 | inactive |
| Cc1cccc(C)c1NC(=O)C(C)N (configuration not stated) | inactive |
